# Compounds without any hit were thinned out: in the full panel of roughly 83,000, 20% have a hit.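 Cells were grown in 96-well plates and exposed to the test compound at a single concentration for 48 hours; results are reported as percent growth, with values below 10 considered active.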 Unmarked numbers belong to inactive results. Activity calls are given as the source filed them.
# Key:
# Assay in all cases: NCI-60 one-dose screen, 48 h (100 = growth as untreated, 0 = no growth, -100 = all killed)
# Conditions in all cases: 10 µM unless noted
# SK-MEL-2 melanoma = test system: SK-MEL-2 melanoma
# EKVX NSCLC = test system: EKVX NSCLC
# SN12C renal = test system: SN12C renal
# UO-31 renal = test system: UO-31 renal
# TK-10 renal = test system: TK-10 renal
# ACHN renal = test system: ACHN renal
# CAKI-1 renal = test system: CAKI-1 renal
# A498 renal = test system: A498 renal
# CCRF-CEM leukemia = test system: CCRF-CEM leukemia
# MOLT-4 leukemia = test system: MOLT-4 leukemia
SMILES,growth (SK-MEL-2 melanoma),growth (EKVX NSCLC) [%],growth (SN12C renal),growth (UO-31 renal),growth (TK-10 renal) [%],growth (ACHN renal) [%],growth (CAKI-1 renal),growth (A498 renal),growth (CCRF-CEM leukemia),growth (MOLT-4 leukemia)
C1=C[C@H]2O[C@@H]1c1ccc3[nH]ccc3c12,95.7%,105,102%,98.3%,105,107,89.6%,98.6%,90.7%,56%
CCOC(=O)c1nn(C2CCCCO2)c2ccc(NC(=O)Cn3nnc4ccccc43)cc12 (stereo not given),113%,98.1,97.6%,82.6%,117,98.6,97.6%,85.8%,117%,95.9%
CC1(C(=O)O)CCC(N)(C(=O)O)C1(C)C (stereo not given),110%,112,107%,86.5%,101,116,114%,87.7%,89.7%,100%
COc1cc(C)cc2oc3oc(=N)c(C(=O)c4ccccc4)cc3c(=O)c12,114%,106,101%,79.3%,105,95.5,91.6%,90.3%,118%,98.1%
Cc1ccc(NC(=O)N[C@@H](Cc2cc(F)cc(F)c2)C(=O)N[C@@H]2C(=O)N3CCC[C@H]3C(=O)N3CCOC[C@H]3C(=O)N[C@@H](C)C(=O)N3C[C@H](C)C[C@H]3C(=O)O[C@H]2C)cc1,40.7%,30.6,18.4%,28.4%,60.7,29.7,16.5%,-3.1% (active),58.3%,41%
COc1ccc(-c2cc(-c3ccccc3)nc(SCCCCCC(=O)NO)n2)cc1,61.4%,67.5,81.4%,41.6%,34.8,48.9,33.4%,57.1%,13.8%,9.24% (active)
COc1ccc(C(=O)/C=C/c2ccccn2)c(O)c1,89.6%,94.2,77.8%,53.1%,92.4,45,61.3%,91.3%,10.4%,74.2%
O=C(CSc1nc2ccc([N+](=O)[O-])cc2[nH]1)Nc1ccc(F)c(Cl)c1,-7.66% (active),11.1,3.12% (active),3.59% (active),25.1,16.9,9.26% (active),-13.1% (active),19%,5.63% (active)
COC(=O)[C@H](CC(C)C)NC(=O)NC(=O)NC(=O)CI,78.8%,94.8,76.5%,-76.3% (active),72.3,37,-69.2% (active),82.8%,-46.3% (active),4.18% (active)
CCOC(=O)C(C(C)=O)c1nc2sc3cc(Cl)c(Cl)cc3n2c(=O)c1C#N (stereo not given),108%,86,98.8%,58.4%,145,101,96.2%,142%,96.7%,89.6%
Brc1ccc2c(c1)CN(C1CCCCC1)CO2,107%,101,113%,78.9%,111,98.9,102%,100%,107%,99.7%
Nc1cc(N)c(N=Nc2ccc(S(=O)(=O)O)cc2)cc1N=Nc1ccc(-c2ccc(N=Nc3ccc(O)c(C(=O)O)c3)cc2)cc1,103%,97.1,102%,79.8%,142,99.8,90%,108%,98%,102%
